Screening results deposited in PubChem by National Center for Advancing Translational Sciences (NCATS).
Only some compounds are listed: those with a hit (about 3.6% of all), similar ones and a draw of the others.
DRV1 agonist: activates human resolvin D1 receptor GPR32. CHO-K1 GPR32 beta-arrestin PathHunter luminescence, 90 min; zero percent set by DMSO-only wells. activation, % at 76.9 µM. 2.5% of 48,000 active. AID 1346428;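 active = activation of at least 60% and not above a set upper limit, about 1 call in 100 departs from these limits; inconclusive = activation of 40% to 60%, or above that upper limit; inactive = activation under 40%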; note: 0% is about no effect
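Using DMSO wells as EC0, agonist-induced signal was taken as chemiluminescence from beta-Gal reconstituted upon beta-arrestin recruitment to GPR32 in CHO-K1 cells after 90 min compound treatment.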
B2AR arrestin ag: beta-arrestin recruitment by human beta2-adrenergic receptor ligands; HTLA Tango cells, beta-arrestin recruitment, luciferase luminescence, 18 h; Potency, µM (top dose mostly 46.1 µM), hits mostly activators; 44,000 tested, under 10 active;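 note: potency is the fitted concentration of half-maximal effect; 0% = DMSO and full agonism = EC100 isoproterenol or metaproterenol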
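First, Tango cells carrying beta2-AR and beta-arrestin fusions received compound up to 46 microM. After 18 hr at 37 degrees C, luciferase substrate was added for 15 minutes, then luminescence gave %Activity for curve fitting.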
GALC G270D up: raises human GALC G270D mutant activity in cells; P54803; 145M-Twi-hGALC-G270D cells (Twitcher mouse brain line with human GALC G270D), HMU-beta-Gal fluorescence, 48 h; Potency, µM (top dose mostly 57.5 µM), hits mostly activators; 0.1% of 45,000 active; note: potency is the fitted concentration of half-maximal effect; 0% is about no effect; nearly all actives have a fitted effect of over 65% in size
Target sequence (P54803 whole entry G286D): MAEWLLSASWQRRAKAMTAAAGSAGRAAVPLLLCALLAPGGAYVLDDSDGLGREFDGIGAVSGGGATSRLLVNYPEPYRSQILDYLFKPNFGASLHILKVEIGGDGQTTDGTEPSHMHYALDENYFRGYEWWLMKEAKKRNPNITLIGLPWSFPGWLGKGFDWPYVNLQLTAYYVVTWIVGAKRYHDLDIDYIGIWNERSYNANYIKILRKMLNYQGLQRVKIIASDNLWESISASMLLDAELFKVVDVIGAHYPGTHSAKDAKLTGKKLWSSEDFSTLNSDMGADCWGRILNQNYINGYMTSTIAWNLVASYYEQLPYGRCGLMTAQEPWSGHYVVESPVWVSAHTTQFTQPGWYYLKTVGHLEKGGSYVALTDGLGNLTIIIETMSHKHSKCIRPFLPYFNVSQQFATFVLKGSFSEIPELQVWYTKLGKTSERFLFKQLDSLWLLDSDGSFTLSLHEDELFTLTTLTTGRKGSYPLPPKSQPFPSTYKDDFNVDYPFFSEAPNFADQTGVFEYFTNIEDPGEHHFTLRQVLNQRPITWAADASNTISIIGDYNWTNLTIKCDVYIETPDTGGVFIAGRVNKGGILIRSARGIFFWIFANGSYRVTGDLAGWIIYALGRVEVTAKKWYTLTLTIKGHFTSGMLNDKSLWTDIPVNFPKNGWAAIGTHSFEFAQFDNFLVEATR
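Mutant human GALC (G270D), stably expressed in a Twitcher mouse brain cell line lacking endogenous GALC, is measured in live-treated cells via 6-hexadecanoylamino-4-methylumbelliferyl-β-galactoside hydrolysis (0.1 mM final, pH 5.2) with fluorescent detection.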
GALK inh: GALK (human) enzyme inhibition | P51570 | recombinant GALK, Kinase-Glo ATP luminescence, 1 h | Potency, µM (highest dose often 57.5 µM), without a hit: at the top dose activity, negative = inhibition, usual class: inhibitors | 44,000 tested, under 10 active | AID 1347072;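 note: plate controls were full GALK reaction for no effect and reaction lacking GALK for full effect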
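Compounds were pinned into ATP buffer, then GALK-galactose mix was added (final 5 nM enzyme, 35 uM ATP, 100 uM galactose, pH 8.0). After 1 h at room temperature, Kinase-Glo Plus was added and luminescence read.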
PTAP-TSG101 blk: blocks PTAP binding to human TSG101, validation. Potency, µM (series often up to 115 µM), hits mostly inhibitors. Q99816. AID 1347069. Fluorescence polarization, FITC-PTAP peptide/Tsg101, 20 min. 44,000 tested, under 10 active; note: potency is the fitted concentration of half-maximal effect; 0% is about no effect
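qHTS FP binding, 20 min r.t.: 10 uM Tsg101 domain + 50 nM FITC-PTAP peptide, pH 7.5 HEPES buffer with TCEP and EDTA.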
NTMT1 inhibitor: NTMT1 methyltransferase inhibition. Q9BV86. NTMT1 MTase-Glo SAH luminescence, purified enzyme. Potency, µM (titrated, usually from 114 µM), for inactives: at the top dose activity change, negative = inhibition, actives largely listed as inhibitors. 2.5% of 59,000 active;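 note: potency is the fitted concentration of half-maximal effect; plate controls were DMSO vehicle for no effect and no enzyme for full effect; nearly all actives have a fitted effect of over 65% in size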
* marks the source's active call; other numbers are inactive results; i = inactive; ? = inconclusive; . = no result given; ! = a repeat was not active; [ ] = dose if it differs, or a comment. Unless noted, calls come from the whole dose curve; as a rule, active = well fitted curve in the direction sought with a large enough effect; inconclusive = small, poorly fitted or top-dose-only effect, or another doubt; inactive = no such curve, though single readings can be large; an effect the other way counts as inactive or inconclusive.

SMILES	DRV1 agonist	B2AR arrestin ag	GALC G270D up	GALK inh	PTAP-TSG101 blk	NTMT1 inhibitor
Cc1cccc(C(=O)Nc2nnc(S(=O)(=O)N3CCC(C)CC3)s2)c1	69*	i	i	1%	i	4%
CN1CCc2cccc3c2[C@H]1Cc1ccc(O)c(O)c1-3	-14	.	i	.	.	22µM*
O=S(=O)(Nc1ccc(S(=O)(=O)Nc2nccs2)cc1)c1ccc2ccccc2c1	.	.	.	.	.	10%
O=C(Nc1ccccc1)N1CCN(Cc2ccc3ccccc3n2)CC1	.	.	.	.	.	5%[57.5 µM]
Cc1ccccc1C(=O)Nc1cccc(-c2cn3cccnc3n2)c1	?	i	i	-2%	i	-4%
c1nc(NCC2CCCO2)c2ccc(-c3ccc4c(c3)OCO4)cc2n1 (stereo not drawn)	.	.	.	.	.	-19%[57.5 µM]
O=C1Nc2ccccc2/C1=C\c1ccc(O)cc1	.	.	.	.	.	-18%
Cc1ccc(-c2ccc(=O)n(CC(=O)NCc3ncc[nH]3)n2)cc1	.	.	.	.	.	16%
COc1ccc(C2C(C(=O)O)C(C(=O)O)C2c2ccc(OC)cc2O[C@@H]2O[C@H](CO)[C@@H](O)[C@H](O)[C@H]2O)c(O[C@@H]2O[C@H](CO)[C@@H](O)[C@H](O)[C@H]2O)c1 (stereo partly drawn)	.	.	.	.	.	3%[12.6 µM]
O=C(Nc1cccc(Cl)c1)C1CCN(S(=O)(=O)Cc2ccccc2)CC1	115*	i	.	-12%	i	.
O=c1onc2cnc3ccccc3n12	68*	.	.	.	.	.
O=C1NS(=O)(=O)c2cscc21	.	.	.	.	.	18%
Cc1cc(=O)n(Cc2ccccc2)c2c1c(C)nn2C	?	i	i	-3%	i	-4%
Cc1cccc(NC(=O)CSc2nc3ccc(NC(=O)c4cccs4)cc3s2)c1	64*	i	i	1%	i	-8%
COc1ccc(S(=O)(=O)N(CC(=O)Nc2cc(C)ccc2OC)Cc2ccccc2)cc1	-5	i	i	-2%	i	2.5µM*
O=[S+]([O-])(Nc1ccccc1)c1ccc(NCc2ccc(Cl)cc2O)cc1	.	.	.	.	.	11%
COc1ccc2cc(OCC3(C(=O)O)CN(C(=O)c4ccc(F)cc4)C3)ccc2c1	.	.	.	.	.	6%[57.5 µM]
CCC(=O)Nc1cc(-c2nc3cc(C)cc(C)c3o2)ccc1C	-21	i	i	-2%	i	3%
COc1cc(-c2nc3nc[nH]n3c2Nc2ccc(C(C)C)cc2)ccc1O	-19	i	i	5%	i	45µM*
COc1ccc(CCN2CCC(CNC(=O)c3cnn(-c4cccc(Cl)c4)c3C3CCN(C(=O)OC(C)(C)C)CC3)CC2)cc1	-21	i	i	0%	i	79µM*
CSc1ccc(Cn2nnc(C(=O)Nc3ccc(C)cc3Cl)c2N)cc1	99*	i	i	1%	i	-2%
CC(=O)N/N=C/c1ccc([N+](=O)[O-])o1	68*	.	i	.	.	-20%[57.5 µM]
CC(C)c1ccc(Cn2ccc3c4c(N)nc(NC5CC5)nc4ccc32)cc1	.	.	.	.	.	25µM*!
CCc1nonc1NC(=O)c1oc2ccccc2c1C	66*	i	i	-7%	i	3%
Cc1c(Cl)cccc1NC(=O)c1cc(-c2cccs2)on1	91*	i	i	-1%	i	-8%
CSc1ccc(CNC(=O)Cn2ccc3cc(S(=O)(=O)N4CCCC4)ccc32)cc1	20	i	i	-2%	i	-1%
COc1ccc(Nc2cc(C(=O)NCCCN(C)Cc3ccccc3)c3ccccc3n2)cc1	-33	i	i	0%	i	-6%
